# In the library only some 3.4% were active in any assay of this set; here they are far more common.
# GPR151 activ – activators of human GPR151, primary screen, cell-based, PathHunter beta-arrestin, luminescence; PathHunter beta-arrestin GPR151 cells; hit rate 1% among 650,000; activation, % at 11.2 µM; in the data active = activation above about 4.9%;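 also: 0% = median of compound wells and 100% = cells with positive control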
# TEAD-YAP block – TEAD-YAP interaction inhibition, primary screen, TEAD-YAP interaction inhibitor project, luminescence, HEK-TIYL cells | inhibition, % at 9.12 µM | TEAD-Gal4/YAP UAS-luciferase luminescence | hit rate 1.4% among 640,000 | AID 1259422, 2018; in the data active = inhibition above about 32%;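 also: 0% = median of test compound wells and 100% = reference inhibitor wells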
# FBW7 act – FBW7 E3 ligase activators, primary screen, biochemical, AlphaScreen, human. AlphaScreen FBW7–phospho-cyclin E peptide binding, activator screen. AID 1259310, 2017. F-box/WD repeat-containing protein 7 (Homo sapiens), Q969H0. normalized activity (activation), % at 26.1 µM. hit rate 0.13% among 650,000; in the data active = normalized activity above about 1.9%;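 also: purified mutant Fbw7 with reduced substrate affinity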
# MITF inh – MITF inhibitors, primary screen, biochemical, AlphaScreen, human | AlphaScreen MITF homodimerization, bead proximity signal | hit rate 0.91% among 650,000 | inhibition, % at 2.6 µM; in the data active = inhibition above about 50%;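 also: 0% = vehicle wells with protein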
# GPR151 conf act – GPR151 activators, triplicate retest, confirmation, cell-based, PathHunter beta-arrestin, luminescence; AID 1508609, 2020; activation, % at 11.2 µM; shares compounds with GPR151 activ; 6,700 tested, under 10 active; GPR151 PathHunter beta-arrestin cells, 90 min; % of EA-reagent control over plate median;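 active = mean percent activation across replicates above the confirmation screen cutoff of 4.91%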
# GPR119 ag – GPR119 activators in beta-arrestin cells, counter-screen for GPR151 activator project, cell-based, PathHunter beta-arrestin, luminescence, triplicate. hit rate 0.3% among 6,700. shares compounds with GPR151 activ. 90 min; 0 = compound-well median, 100 = enzyme-acceptor control. activation, % at 11.2 µM;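 active = mean percent activation in the counterscreen above 29.09%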;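 also: counterscreen on off-target GPR119 to flag nonselective hits from the GPR151 activator screen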
# Target sequence (Q8TDV5 whole entry, looked up): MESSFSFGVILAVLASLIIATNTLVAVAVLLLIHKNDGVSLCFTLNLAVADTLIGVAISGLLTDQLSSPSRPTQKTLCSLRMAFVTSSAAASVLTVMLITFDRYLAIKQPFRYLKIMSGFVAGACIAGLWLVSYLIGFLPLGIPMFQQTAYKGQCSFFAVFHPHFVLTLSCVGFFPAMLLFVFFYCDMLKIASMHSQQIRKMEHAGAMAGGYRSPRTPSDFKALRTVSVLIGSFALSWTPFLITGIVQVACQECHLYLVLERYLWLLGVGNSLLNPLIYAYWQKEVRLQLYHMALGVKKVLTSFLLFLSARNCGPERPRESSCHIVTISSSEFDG
# Active calls of the source: *; · = no result shown; ! = not confirmed by another sample.
SMILES,GPR151 activ,TEAD-YAP block,FBW7 act,MITF inh,GPR151 conf act,GPR119 ag
Nc1c(Br)cc(Br)cc1CNC1CCC(O)CC1 (configuration not stated),5.7*!,-1.0,0.0,-14.1,0.4,7.2
NC(=O)c1cccc(Nc2nccc(-c3cccc(Nc4ccccc4)c3)n2)c1,0.3,10.8,0.7,12.2,·,·
COC(=O)CSC1=C(C#N)C(c2ccccc2C)CC(=O)N1 (configuration not stated),-1.1,6.7,0.2,-8.8,·,·
COC(=O)c1cc(NC(=O)c2ccc(N3CC4CC(C3)c3cccc(=O)n3C4)c(NC(=O)Nc3ccccc3)c2)cc(C(=O)OC)c1 (configuration not stated),6.7*,-11.6,-0.1,-2.2,0.9,8.5
Cc1cccc(-c2cc(C(=O)Nc3ccc(F)c([N+](=O)[O-])c3)c3ccccc3n2)c1,5.7*,-6.8,-0.2,-7.5,0.6,18.1
COc1cccc(OC/C(O)=C(\C#N)c2nc3ccccc3[nH]2)c1,5.2*,-0.8,-0.1,-0.4,-0.1,0.5
CCC(=O)NC1=C(Nc2ccc(N)cc2)C(=O)c2ccccc2C1=O,-2.3,-48.1,-0.1,9.5,·,·
Cc1ccc(NC(=O)COc2ncnc3ccc(Br)cc23)cc1[N+](=O)[O-],3.4,0.6,-0.1,10.7,·,·
O=c1c2ccccc2cnn1CCOc1ccc(Cl)cc1,4.9*,-40.1,-0.2,-4.5,0.2,-4.3
Cc1ccc(CNC(=O)CC(C)S(=O)(=O)c2cc3c(cc2C)NC(=O)CO3)cc1 (configuration not stated),5.3*,-2.2,-0.1,-10.7,1.1,5.1
CCCN(CCC)C(=O)c1sc2nc(C)nc(N3CCCCC3)c2c1C,5.5*,-3.2,-0.1,-1.9,0.9,-1.7
CCn1c(=NC(=O)CN2C(=O)c3ccccc3C2=O)sc2c(OC)ccc(OC)c21,0.2,1.4,0.0,7.8,·,·
O=C(N/N=C/c1ccccc1F)c1cccnc1,7.1*,-3.1,0.4,12.9,-0.8,-6.1
Cc1cccc(N(CC(N)=O)C2SC(=O)N(Cc3cccc(C(=O)O)c3)C2=O)c1 (configuration not stated),10.7*,-3.2,0.6,12.6,-0.4,-6.9
CCc1ccc(OCC(=O)N/N=C/c2ccc(O)cc2)cc1,5.2*,9.6,0.8,6.1,-1.4,-4.4
O=C(NC1CC1)c1nc(-c2cccnc2)no1,1.7,6.5,0.0,3.4,·,·
CC(=O)c1cc(CN2CCN(CC3CCCCC3)C(CCO)C2)cs1 (configuration not stated),0.9,5.3,0.1,1.3,·,·
COc1ccc(NC(=O)CC(C)S(=O)(=O)c2ccc3c(c2)OCC(=O)N3)cc1OC (configuration not stated),9.6*,-1.3,-0.1,-14.6,-0.6,-6.5
CSCCCNC(=O)CC1C(=O)NCCN1C1Cc2ccccc2C1 (configuration not stated),4.9*,3.8,0.1,10.4,-0.1,-0.2
COc1ccccc1CN1CCNC(=O)C1CC(=O)NCc1csc(C)n1 (configuration not stated),5.8*,-23.9,0.1,-3.3,0.3,-1.6
CNc1ccccc1P(=O)(O)O,6.3*,4.2,-0.2,-2.6,0.8,-0.7
COC(=O)N/N=C/c1ccc(Br)s1,-1.0,-11.2,-0.2,-5.0,·,·
CCCCNC(=O)CSc1nc2n[nH]c(C)c2c(=N)n1-c1ccccc1CC,5.9*,-22.0,-0.2,-6.2,0.2,2.9
COc1cc(Nc2nc(SCC(=O)c3ccccc3)nc3ccccc23)cc(OC)c1,6.9*,3.6,-0.1,-2.9,1.3,16.3
COc1cc(/C=C2/NC(=O)N(Cc3ccc(F)cc3)C2=O)cc(Cl)c1OC,5.2*,-12.8,0.6,-4.0,0.2,0.0
SMILES,GPR151 activ,TEAD-YAP block,FBW7 act,MITF inh,GPR151 conf act,GPR119 ag
CC(C)(C)c1cc(CN2CCCCC2)c(O)c(C(C)(C)C)c1,-1.0,-3.3,0.0,-10.0,·,·
Cc1nc2ccccn2c(=O)c1CCN1CCC(C(=O)c2ccc(F)cc2)CC1,9.9*!,-3.0,0.7,6.6,-0.4,-4.5
CCN1/C(=C/c2ccc3ccccc3[n+]2CC)Sc2cc(NC(C)=O)ccc21,-0.3,4.0,-0.1,-7.4,·,·
N#CCC(=O)Nc1ccc(C(=O)OCC(=O)Nc2ccc(F)c(Cl)c2)cc1,-0.9,5.7,0.1,4.3,·,·
COc1ccc(S(=O)(=O)N2CCN(c3cccc(Cl)c3Cl)CC2)cc1OC,8.3*,-2.5,-0.2,0.1,1.3,-9.1
CN(CC1COc2ccccc2O1)c1nnnn1-c1ccccc1 (configuration not stated),0.1,2.6,0.1,2.4,·,·
Nc1ncnc2nc(SCCO)[nH]c12,7.0*,-7.0,-0.2,-8.9,-1.0,-4.9
COc1cccc(NC(=O)CCCOc2cccc(C)c2)c1,-1.5,5.1,-0.2,3.9,·,·
CCOC(=O)C(=Cc1ccc(O)cc1)C(=O)OCC,-0.3,9.7,0.1,11.6,·,·
COc1ccc(/C(C)=N/NC(=O)c2ccccc2Br)cc1,5.7*,-10.2,0.2,19.6,0.2,5.8
CCOC(=O)C1CCN(c2ccc(C=C3C(=O)N(C)C(=O)N(C)C3=O)cn2)CC1,5.2*,-5.0,-0.1,-0.6,-0.3,3.8
Cn1nnc2cc(NC(=O)Nc3ccc(Br)cc3)ccc21,5.9*,-91.8,0.0,0.5,-0.4,0.9
Clc1ccc(NCc2cn3ccccc3n2)cc1,-1.5,-61.2,-0.1,4.1,·,·
CCC1Sc2ccccc2N(CC(=O)NCCc2ccc(OC)c(OC)c2)C1=O (configuration not stated),-1.1,5.3,0.2,12.3,·,·
NC1=NC(=O)/C(=C/c2ccccc2OS(=O)(=O)c2ccc([N+](=O)[O-])cc2)S1,2.0,11.1,0.4,17.1,·,·
Cc1cc(NC(=O)c2cccc([N+](=O)[O-])c2)no1,-1.1,4.6,0.8,29.9,·,·
CCOc1ccc(-n2c(SCC(=O)Nc3ccc(CC)cc3)nc3n[nH]c(C)c3c2=N)cc1,5.3*,12.9,-0.2,4.2,2.1,8.7
Cc1ccc(NC(=O)COc2ccccc2C(=O)NC(C)c2ccccc2)cc1[N+](=O)[O-] (configuration not stated),7.1*,9.6,0.2,17.4,0.2,-13.0

# High-throughput results as filed in PubChem BioAssay.
